Source: PubChem BioAssay
Most compounds without a hit are left out; they make up all but 8.2% or so of the library.
KB-V1 MDR tox – qHTS assay for MDR1-selective chemotherapeutics: Primary screen using the drug-selected MDR subline cells KB-V1; KB-V1 MDR cells viability, CellTiter-Glo, 72 h; Potency, µM (doses to about 46.1 µM), actives largely listed as cytotoxic; 3.4% of 400,000 active; also: % is scaled to controls: 0 for no effect and ±100 for the full control effect; nearly all actives have a fitted effect of over 60% in size
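Cytotoxicity via CellTiter-Glo luminescence after 72 h compound exposure at 37 degrees C. Cells: drug-selected KB-V1 line, DMEM phenol-red free plus 10% FBS. Compounds tested at multiple concentrations; normalized data fitted to concentration-effect curves.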
KB-3-1 cytotox – qHTS assay for MDR1-selective chemotherapeutics: Primary screen using the parental adenocarcinoma cell KB-3-1 | KB-3-1 viability, CellTiter-Glo ATP luminescence, 72 h | Potency, µM (doses to about 46.1 µM), hits mostly cytotoxic | 1.4% of 400,000 active | AID 1347075, 2019; also: % is scaled to controls: 0 for no effect and ±100 for the full control effect; nearly all actives have a fitted effect of over 60% in size
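Parental KB-3-1 adenocarcinoma cells in phenol-red-free DMEM with 10% FBS were pin-treated with compounds at several concentrations, incubated 72 h at 37 °C, and viability read by CellTiter-Glo luminescence; concentration-effect curves were fitted after normalization.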
ELG1 DNA repair – qHTS screen for small molecules that inhibit ELG1-dependent DNA repair in human embryonic kidney (HEK293T) cells expressing luciferase-tagged ELG1; HEK293T ELG1-luciferase reporter, luminescence, 16 h; DNA damage induced by 5-fluorouridine; Potency, µM (doses to about 46.1 µM), for inactives: at the top dose activity change, negative = inhibition, usual class: inhibitors; 2.3% of 330,000 active; also: % is scaled to controls: 0 for no effect and ±100 for the full control effect; nearly all actives have a fitted effect of over 55% in size
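Reporter activity after DNA damage by 5-fluorouridine is monitored. Compound-treated cells incubate 16 hr at 37 °C, then ONE-Glo is added for 30 min before luminescence reading.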
MCF10A rereplic – A quantitative high throughput screen for small molecules that induce DNA re-replication in MCF 10a normal breast cells. MCF 10A DNA re-replication, Hoechst nuclear intensity, 48 h. Potency, µM (top dose mostly 46.1 µM), without a hit: top-dose activity, positive = re-replication, usual class: activators. 2.9% of 350,000 active; also: % of control where 0% means no effect; nearly all actives have a fitted effect of over 50% in size
SW480 rereplic – A quantitative high throughput screen for small molecules that induce DNA re-replication in SW480 colon adenocarcinoma cells | SW480 DNA re-replication, Hoechst DNA content imaging, 48 h | Potency, µM (doses to about 46.1 µM), without a hit: top-dose re-replication activation, most hits filed as activators | 1.8% of 340,000 active | AID 624297, 2012; also: % of control where 0% means no effect; nearly all actives have a fitted effect of over 55% in size
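250 cells/well; 23 nL cpd via pin tool; 48 hr, 37 C, 5% CO2; Hoechst 40 min; imager read of total nuclear intensity, ex 405/em 500-530 nm.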
Active calls of the source: *; i = inactive; ? = inconclusive; . = no result given. Calls follow the shape of the dose curve; as a rule, active = well fitted curve in the direction sought with a large enough effect; inconclusive = small, poorly fitted or top-dose-only effect, or another doubt; inactive = no such curve, though single readings can be large; an effect the other way counts as inactive or inconclusive. Potency is read from the fitted curve at half-maximal effect.

SMILES | KB-V1 MDR tox | KB-3-1 cytotox | ELG1 DNA repair | MCF10A rereplic | SW480 rereplic
S=C(NCCSCc1ccc(Cl)c(Cl)c1)Nc1ccccc1 | i | i | . | 26µM* | ?
O=S(=O)(c1ccc(NCc2ccccc2)cc1)N1CCOCC1 | . | . | ? | -4% | -5%
CS(=O)(=O)N1CCN(c2ccc(NC(=O)c3ccc([N+](=O)[O-])o3)cc2)CC1 | 18µM* | i | ? | 2.1µM* | -78%
CCOC(=O)c1c(NC(=O)CSc2nc3ccccc3s2)sc(C(C)=O)c1C | 21µM* | i | ? | 3% | -2%
O=C(Nc1c(Cl)cc2c(c1Cl)Cc1cc([N+](=O)[O-])ccc1-2)C(Cl)Cl | ? | ? | . | 18µM* | ?
CCC1=Nc2cc(C(=O)NCCN3CCCC3)ccc2Sc2ccccc21 | i | i | 8% | ? | 0%
O=C(N/N=C/c1ccc([N+](=O)[O-])o1)c1ccc(NS(=O)(=O)c2cccs2)cc1 | ? | ? | 21µM* | 18µM* | ?
CC(C)(C)[C@H]1C=C(C(=O)N2CCN(Cc3ccc4c(c3)OCO4)CC2)O[C@@H](OCc2ccc(CO)cc2)C1 | i | i | 5.2µM* | 29% | -14%
CC(=O)NC(c1cccc([N+](=O)[O-])c1)c1ccc2cccnc2c1O (stereo not drawn) | ? | 3.7µM* | ? | 15µM* | ?
Nc1c(C(=O)NC2CCCCC2)c2nc3ccccc3nc2n1/N=C/c1ccco1 | . | . | 0% | . | .
O=C(CN1C(=O)c2cccc3cccc1c23)Nc1cccc(F)c1 | i | i | . | . | .
C(=Cc1cnc2ccccc2n1)c1ccc2c(c1)OCO2 | 15µM* | i | . | . | .
CCC(c1nnnn1CCc1ccccc1)N(Cc1ccco1)Cc1cc2cccc(C)c2[nH]c1=O (stereo not drawn) | 7.3µM* | ? | ? | ? | -1%
Cc1c(C(=O)NCc2ccccc2C(F)(F)F)sc(=O)n1Cc1ccc(S(=O)(=O)N(C)C)cc1 | 8.2µM* | ? | . | . | .
COc1ccnc(Oc2ccc(F)cc2)c1C(=O)N/C=N/OCc1ccc(F)cc1Cl | ? | i | ? | 1% | ?
Cc1nc(N)nc(Nc2ccc(C#N)cc2)c1Br | i | i | 11% | -3% | 116%
O=C(NNC(=O)C(c1ccccc1)c1ccccc1)c1ccccn1 | ? | ? | 13% | ? | 4.1µM*
OC(c1ccc(F)cc1)c1nc(-c2ccc(Cl)cc2)cs1 (stereo not drawn) | i | i | . | . | .
COc1cc(OC)cc(C(=O)NCC(=O)N2CC=C(c3ccccc3)CC2)c1 | 7.3µM* | 5.8µM* | ? | ? | 7.3µM*
O=C1C=CC(=O)N1c1ccc2c(c1)C(NC(=O)C(F)(F)F)c1ccccc1-2 (stereo not drawn) | . | . | . | ? | 8.2µM*
O=C(Nc1ccccc1)C1Cc2c(-c3cccc(F)c3)ccnc2O1 (stereo not drawn) | i | i | . | . | .
CC(C)COc1ccc(CNC(=S)Nc2ccccc2)cc1Cl | i | i | -27% | ? | ?
Cc1ccc(S(=O)(=O)NCC(=O)N(CC(=O)NCC2CCCO2)Cc2ccccc2Cl)cc1 (stereo not drawn) | i | i | 6% | -3% | -1%
O=C(COC(=O)/C=C/c1ccccc1)Nc1cc(C(F)(F)F)ccc1N1CCOCC1 | i | i | 21% | -8% | 5%
Cc1ccc(NC(=O)c2ccc(OC(F)(F)F)cc2)cc1S(=O)(=O)N(C)C | ? | 23µM* | ? | 9% | -3%
SMILES | KB-V1 MDR tox | KB-3-1 cytotox | ELG1 DNA repair | MCF10A rereplic | SW480 rereplic
CCOC(=O)c1cc2c(=O)n3cccc(C)c3nc2n(Cc2ccco2)c1=NC(=O)c1ccccc1 | ? | i | -12% | 8.2µM* | ?
CSc1ccc(/C=N\Nc2nncn2N)cc1 | i | i | ? | ? | 7%
CCCc1cc(=O)[nH]c(SCC(=O)NC(=O)NC2CCCC2)n1 | 4.1µM* | ? | 0% | -1% | -3%
COc1cc(C2c3c(oc4ccccc4c3=O)C(=O)N2Cc2ccc(C)cc2)ccc1O (stereo not drawn) | ? | i | . | . | .
Cc1ccc(S(=O)(=O)N2CCCCC2CCNC(=O)C(=O)NC2CC2)cc1 (stereo not drawn) | 8.2µM* | i | -1% | 7% | 4%
CCN(CC)CCCNC(=O)CCCn1c(=O)[nH]c2ccc(Br)cc2c1=O | ? | i | . | . | .
Cn1c(=O)c2c(nc(NCCNC(=O)c3ccco3)n2Cc2ccccc2)n(C)c1=O | i | i | -15% | 26µM* | 0%
Cc1cc(=O)oc2cc(OCCCC[n+]3ccccc3)ccc12 | i | i | 4% | 10% | 0%
O=CC(=O)c1ccc(Cl)cc1 | i | i | . | . | .
CCCc1n[nH]c2c1/C(=N/O)CC(c1ccccc1)C2 (stereo not drawn) | ? | 26µM* | 0% | 7% | 5%
Clc1cc2cccnc2c2ccccc12 | i | i | -4% | -9% | -7%
CC(C)n1nnc(-c2ccc(OCc3ccccc3F)cc2)n1 | i | i | ? | -3% | 15µM*
CC(=O)c1cccc(NC(=O)c2cccc(S(=O)(=O)N3CCOCC3)c2)c1 | i | i | ? | 11% | -1%
CCOC(=O)c1cccc(NC(=O)/C=C/c2cccc([N+](=O)[O-])c2)c1 | i | i | -23% | -4% | -11%
[2H]c1c([2H])c([2H])c(C(=O)c2sc(N3CCCCCC3)nc2-c2ccccc2)c([2H])c1[2H] | i | ? | -8% | 9.2µM* | 1%
CCc1cccc2c1Sc1ccccc1CC2N1CCNCC1 (stereo not drawn) | 13µM* | ? | . | ? | 86%
COc1ccc(/C=N/NC(=O)c2cccnc2)cc1COc1ccc([N+](=O)[O-])cc1 | ? | ? | -7% | ? | ?
CC(=O)c1cc2c(cc1NC(=O)c1ccc(C)cc1)OCCO2 | ? | i | 7% | 11% | 0%
O=[N+]([O-])c1ccc(N2CCCC2)cc1NC1CC1 | 21µM* | i | -6% | ? | 9%
CCc1ccc(CN(C(=O)c2cc3ccccc3oc2=O)C2CCS(=O)(=O)C2)cc1 (stereo not drawn) | i | i | ? | 4% | -1%
CCc1ccccc1NC(=O)Cn1nc(CC)n2c(cc3sccc32)c1=O | i | i | . | . | .
COc1ccccc1C(=O)n1nc(-c2ccccc2)nc1NCc1ccc(Cl)cc1 | 15µM* | ? | . | . | .
c1ccc(-c2nc3c4ccccc4ccn3c2Cc2ccsc2)cc1 | i | i | . | . | .
COc1ccc(NC(=O)c2sc3nc(C)c(C(=O)Nc4ccc(C)cc4C)c(-c4ccc(Cl)cc4)c3c2N)cc1 | i | i | . | . | .
